# Bioassay records from PubChem.
# The list is not random: actives were taken first. Their share in the collection is about 2.8%.
# Fam108B counter – Fam108B inhibition, counter-screen for RBBP9 inhibitors. recombinant Fam108B, FP-Rh probe fluorescence polarization. inhibition, % at 9.51 µM. 300,000 compounds, 0.33% hits. AID 1947;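 active = inhibition above the screen mean inhibition plus 3 SD, computed separately per campaign, cut at about 18% in these data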;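 also: inhibitors lower polarization as less probe binds the enzyme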
# PAFAH2 inh – inhibitors of human PAFAH2; Q99487; recombinant PAFAH2, FP-rhodamine activity probe, fluorescence polarization; inhibition, % at 3.39 µM; 340,000 compounds, 0.99% hits;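 active = inhibition above the mean over all tested compounds plus 3 SD, cut at about 30% in these data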;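 also: inhibitors block probe labeling of enzyme so polarization drops; 0% = enzyme with DMSO and 100% = wells lacking PAFAH2 protein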
# PAFAH1B3 FP inh – PAFAH1B3 (human) inhibition | 340,000 compounds, 0.28% hits | inhibition, % at 3.39 µM | Q15102 | recombinant PAFAH1B3, FP-rhodamine probe, fluorescence polarization;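 active = inhibition above the screen-wide average of all tested compounds plus 3 SD, cut at about 25% in these data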;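 also: 0% = enzyme with DMSO only and 100% = wells lacking PAFAH1B3 protein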
# PME-1 primary – PME-1 (human) inhibition; Q9Y570; recombinant PME-1, FP-Rh probe fluorescence polarization; inhibition, % at 5.9 µM; 320,000 compounds, 0.53% hits; AID 2130;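 active = inhibition above the campaign mean of all compounds plus 3 SD, cut at about 26% in these data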;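 also: competitive labeling of PME-1 active site by serine hydrolase directed probe; 0% = PME-1 with DMSO and 100% = wells lacking PME-1 enzyme; inhibitors block probe labeling so polarization falls and inhibition rises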
# Target sequence (Q9Y570 whole entry, looked up): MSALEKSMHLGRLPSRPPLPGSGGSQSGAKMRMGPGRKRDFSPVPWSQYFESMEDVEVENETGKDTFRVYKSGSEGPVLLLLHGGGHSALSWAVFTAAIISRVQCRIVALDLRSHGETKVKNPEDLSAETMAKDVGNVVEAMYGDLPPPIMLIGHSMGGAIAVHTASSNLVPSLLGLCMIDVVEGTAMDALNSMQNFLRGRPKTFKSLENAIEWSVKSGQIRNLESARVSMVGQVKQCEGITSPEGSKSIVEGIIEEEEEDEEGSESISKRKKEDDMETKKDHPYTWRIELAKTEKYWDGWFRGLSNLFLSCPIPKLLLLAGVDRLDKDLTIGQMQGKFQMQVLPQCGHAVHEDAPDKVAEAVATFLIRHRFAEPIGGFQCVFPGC
# pPAFAH inh – pPAFAH (human) enzyme inhibition | Q13093 | recombinant pPAFAH, FP-rhodamine probe fluorescence polarization | inhibition, % at 3.39 µM | 330,000 compounds, 1.5% hits | AID 463082;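 active = inhibition above the mean inhibition across the screen plus 3 SD, cut at about 25% in these data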;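 also: inhibitors block binding of the rhodamine activity-based probe so polarization drops; 0% = enzyme with DMSO and 100% = wells lacking pPAFAH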
# PAFAH1B2 inh – inhibitors of human PAFAH1B2. P68402. recombinant PAFAH1B2, FP-rhodamine activity probe, fluorescence polarization. inhibition, % at 3.39 µM. 340,000 compounds, 1.2% hits. AID 492953;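 active = inhibition above the mean of all tested compounds plus 3 SD, cut at about 24% in these data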;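 also: 0% = enzyme with DMSO and 100% = wells lacking PAFAH1B2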
# Target sequence (P68402 whole entry, looked up): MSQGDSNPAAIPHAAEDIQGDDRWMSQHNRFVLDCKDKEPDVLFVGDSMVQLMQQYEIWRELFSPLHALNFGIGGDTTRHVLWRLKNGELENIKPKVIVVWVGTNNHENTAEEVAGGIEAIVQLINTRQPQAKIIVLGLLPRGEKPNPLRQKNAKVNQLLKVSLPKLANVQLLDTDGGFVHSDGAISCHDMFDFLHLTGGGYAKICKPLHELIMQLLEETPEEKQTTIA
# Fam108b confirm – confirmation of mouse Fam108b serine hydrolase inhibitors. shares compounds with Fam108B counter. recombinant Fam108b, FP-Rh probe fluorescence polarization. inhibition, % at 9.51 µM. 930 compounds, 44% hits. AID 1978;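 active = inhibition above a limit from the primary screen, the mean over all compounds plus 3 SD, cut at about 19% in these data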;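 also: 0% = median of active Fam108b wells and 100% = catalytically dead S170A mutant; inhibitors free the probe so polarization falls as inhibition rises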
# Fam108b ABPP HTS – mouse ABHD17B inhibition. shares compounds with Fam108B counter. recombinant Fam108b, gel-based ABPP, fluorophosphonate probe. 260 compounds, 44% hits. inhibition, % at 20 µM; in the data active = inhibition above about 40%
# * = called active by the depositor; . = no result shown.
SMILES,Fam108B counter,PAFAH2 inh,PAFAH1B3 FP inh,PME-1 primary,pPAFAH inh,PAFAH1B2 inh,Fam108b confirm,others
O=C(CN1CCCC1)Nc1ccc(-c2nc3cc(NC(=O)CN4CCCC4)ccc3o2)cc1,-2.1,-4.3,-4.3,-9.4,5.5,2.1,.,
O=[N+]([O-])c1cccc(N/N=C/c2cccc3ccccc23)c1,25.6*,28.4,16.1,24.6,2.2,5.4,22.7*,
CSc1nc(NCCOCCO)c2sc3nc(-c4ccco4)c4c(c3c2n1)CCC4,28.5*,7.5,11.6,-4.6,29.1*,2.3,5.4,
CCCCCCCCOc1ccc(C2OC34CCCCC3C(C#N)(C#N)C2(C#N)C(=N)O4)cc1 (configuration not stated),19.2*,33.8*,22.0,19.7,29.9*,27.2*,-5.3,
Nc1ccc(N2CCCCC2)c2nonc12,66.6*,3.9,10.3,33.9*,1.8,4.3,-3.7,
CCc1cc(C(=O)O)c(NC(=O)/C=C/c2ccc(OC)c(OC)c2)s1,32.4*,9.0,5.5,9.5,18.9,24.8*,3.6,
Cc1cccc(C(=O)Oc2ccccc2/C=N/Nc2ccc([N+](=O)[O-])cc2)c1,24.8*,8.5,6.6,21.2,-0.3,6.2,0.7,
CCCc1ccc(C2C3=C(CC(C)(C)CC3=O)NC3=C2C(=O)c2ccccc23)cc1 (configuration not stated),23.6*,6.3,9.0,4.5,5.5,11.7,0.5,
Cc1ccc(C(=O)NCC(=O)OCC(=O)Nc2ccc3[nH]c(=O)[nH]c3c2)cc1,-0.5,-1.7,3.2,4.6,3.5,3.1,.,
Cc1cccc(CCNS(=O)(=O)c2ccc3c(c2)CCN3C(=O)CCC(=O)O)c1,2.2,-0.7,4.2,-4.3,3.8,-0.2,.,
COC(=O)c1ccccc1Nc1ccccc1,3.8,0.3,3.4,-0.8,4.0,-1.4,.,
CC(NC(=O)COC(=O)CNC(=O)c1ccccc1Cl)C1CC2CCC1C2 (configuration not stated),.,13.5,3.1,4.6,9.1,7.5,.,
O=C1c2c(O)cccc2Cc2cccc(O)c21,21.6*,3.8,9.8,36.8*,15.1,11.6,43.4*,
O=S(=O)(c1cccs1)N1CN(Cc2ccc(Cl)cc2)c2nc3ccccc3nc21,-2.2,3.5,7.8,5.3,1.0,8.7,.,
O=C(O)CNS(=O)(=O)c1ccc2c(c1)Cc1cc(S(=O)(=O)NCC(=O)O)ccc1-2,-6.0,-1.8,-0.1,0.3,0.7,-1.1,.,
O=C(Cc1ccc(Cl)cc1)Nc1ccc(CN2CCCCC2)cc1,-1.2,-6.2,-0.3,0.0,8.2,7.6,.,
COc1ccc(-c2csc(NC(=O)c3ccccc3F)n2)cc1,-5.5,-6.8,11.5,-3.1,0.7,-2.0,.,
CN(C)c1ccc(S(=O)(=O)N2CCCCC2)cc1NC(=O)CCNC(=O)c1ccco1,.,6.9,4.0,8.8,0.6,4.6,.,
Cc1ccnc(Nc2nc(-c3ccc(O)cc3)cs2)c1,2.8,3.8,2.1,6.8,9.2,6.3,.,
COc1ccc2c(C)cc(Sc3nnnn3-c3ccccc3)nc2c1,-3.8,6.7,8.4,1.4,1.3,3.3,.,
COc1cc2c(cc1NC(=S)Nc1cccc(C(F)(F)F)c1)oc1ccccc12,24.4*,1.4,0.9,-1.1,3.5,9.6,44.6*,Fam108b ABPP HTS=85.0*
COc1ccc(C2Nc3cccc4cccc(c34)N2)cc1Br,36.6*,-8.3,16.4,31.8*,10.5,8.4,5.8,
CCn1c2ccccc2c2cc(NC(=O)N3CCOCC3)ccc21,3.3,2.5,6.6,-5.0,-2.1,0.5,.,
Cc1c(C=Nc2ccc(S(=O)(=O)CCO)cc2)c(O)[nH]c(=O)c1C#N,3.2,4.3,3.6,-2.5,2.5,3.6,.,
O=C(COC(=O)c1ccccc1C(=O)OCC(=O)NCCc1c[nH]c2ccccc12)NCCc1c[nH]c2ccccc12,18.8*,0.3,5.2,8.7,20.1,5.3,11.4,
SMILES,Fam108B counter,PAFAH2 inh,PAFAH1B3 FP inh,PME-1 primary,pPAFAH inh,PAFAH1B2 inh,Fam108b confirm,others
COC(=O)c1[nH]c2cc(OC)ccc2c1NC(=O)CCN1CCCC(C)(C)C1,1.6,-5.7,-3.7,-6.5,4.7,3.0,.,
O=C(NNc1ccccc1[N+](=O)[O-])Nc1ccc(Cl)c(Cl)c1,-13.4,-9.5,1.4,-5.2,-1.6,4.5,.,
COc1ccc(S(=O)(=O)NC(C)C(=O)NCc2ccc3c(c2)OCO3)cc1OC (configuration not stated),0.1,-12.6,2.6,-4.6,1.3,-6.7,.,
NC(CCC(=O)NC(CS)C(=O)NCC(=O)O)C(=O)O (configuration not stated),.,-3.8,10.2,.,.,3.0,.,
N#CC/C(N)=N/Nc1nc2ccccc2nc1Cc1ccccc1,45.7*,5.9,21.4,32.6*,11.3,7.7,23.8*,
O=C(O)C1(Nc2ccc(Br)cc2)CCCC1,.,12.8,3.7,.,.,-1.9,.,
COc1cc(OC)c2cc(C(=O)N/N=C/c3cccc(OC)c3O)[nH]c2c1,22.5*,-11.2,15.6,43.7*,17.7,10.7,22.2*,
CCOC(=O)C1CCCN(C(=O)c2ccc(S(=O)(=O)Nc3ccccc3OC)cc2)C1 (configuration not stated),.,3.4,0.7,22.3,3.0,0.7,.,
C/C(=N\Nc1ccc(C(=O)O)cc1)c1ccc2c(c1)Nc1ccccc1S2,30.3*,24.9,25.6*,27.9*,33.6*,8.2,27.3*,
CC(C)S(=O)(=O)C1=NSC2=NC(=O)/C(=C\c3ccc(-c4cccc(C(=O)O)c4)o3)C(=N)N21,.,-11.2,7.0,.,.,-1.3,.,
O=C(OCC(=O)N1CCOCC1)c1ccc2[nH]c3c(c2c1)CCCC3,4.0,2.5,5.4,-10.7,-1.3,-2.4,.,
CCOC(=O)CN1C(=O)N[C@@H](c2cccc(C(F)(F)F)c2)[C@@H](C(=O)OC)[C@H]1C,-5.9,11.3,8.9,-3.8,-3.5,3.8,.,
Cc1ccc(S(=O)(=O)Nc2ccccc2C(=O)Nc2nc(-c3ccc(F)cc3)cs2)cc1,24.0*,0.0,-1.6,6.0,24.9*,2.3,97.0*,Fam108b ABPP HTS=65.0*
O=C1C2=C(Nc3ccccc3SC2c2ccco2)c2ccccc21 (configuration not stated),31.4*,11.6,10.8,28.5*,15.3,4.3,9.5,
CC(C)Oc1ccc(S(=O)(=O)N2CCOCC2)cc1NC(=O)C1COc2ccccc2O1 (configuration not stated),.,5.4,8.4,3.7,7.6,0.7,.,
Clc1cccc(Cl)c1COc1ccncc1,-2.7,-5.1,5.9,3.9,1.3,1.4,.,
CCN(CC)S(=O)(=O)c1cc(NC(=O)COC(=O)c2sc3ccccc3c2Cl)ccc1C,42.6*,7.0,-1.0,7.7,17.5,-3.0,58.6*,Fam108b ABPP HTS=90.0*
O=S(=O)(Cc1ccccc1)CS(=O)(=O)Cc1ccccc1,.,2.4,0.2,.,.,0.5,.,
